# Screening results deposited in PubChem BioAssay by NMMLSC.
# The list is not random: actives were taken first. Their share in the collection is about 3.5%.
# Anthrax LF inh2 – inhibitors of Bacillus anthracis lethal factor protease. 0.12% of 360,000 active. multiplex microsphere protease cleavage assay, LF. P15917. inhibition, % at 10 µM. AID 588501; note: plate controls were buffer without enzyme for full effect and enzyme alone for no effect
# BoNT-A LC inh2 – blocks Botulinum neurotoxin A light chain protease; multiplex microsphere protease substrate cleavage, flow cytometry; inhibition, % at 10 µM; 0.17% of 360,000 active; note: plate controls were buffer without enzyme for full effect and enzyme alone for no effect
# Autofluor counter – counter-screen for toxin protease inhibitors: compound fluorescence; 3.1% of 360,000 active; fluorescence intensity (concentration not given with the values); compound autofluorescence counterscreen, microsphere flow cytometry; stronger effect = higher value; in the data active = fluorescence intensity above about 16000; inconclusive = no clear call, values can overlap the other calls
# BoNT-F LC inh – BoNT F light chain protease inhibition; Multiplex microsphere protease cleavage assay, flow cytometry; AID 588497; 0.22% of 360,000 active; inhibition, % at 10 µM; in the data active = inhibition above about 35%, passing the limit was not always enough; inconclusive = no clear call, values can overlap the other calls; note: plate controls were buffer without enzyme for full effect and enzyme alone for no effect
# Numbers without * were called inactive; ? = inconclusive. Cut-off read from the data, not from the text of the source, unless noted: active = inhibition above about 30%; inconclusive = no clear call, values can overlap the other calls; inactive = below that.
SMILES,Anthrax LF inh2,BoNT-A LC inh2,Autofluor counter,BoNT-F LC inh
CCC(C)NC(=O)CSc1nc2ccccc2c(=O)n1CCCC(=O)NCC1CCCO1 (stereo not drawn),-2,?,22505*,-2
Clc1ccccc1Nc1c2c(nc3ncnn13)CCC2,-13,5,21040*,5
O=C(c1cc(-c2ccccc2)nc2ccccc12)N1N=C(C(F)F)CC1(O)C(F)F (stereo not drawn),-3,-7,26128*,-11
CCN(CC)CCN1C(=O)C(=O)/C(=C(/O)c2c(C)[nH]c(C(=O)OC)c2C)C1c1cccc(OC)c1 (stereo not drawn),-4,-4,18213*,-4
Cc1ccccc1C(=O)N1CCCC(N2CCN(Cc3ccc4c(c3)OCO4)CC2)C1 (stereo not drawn),2,-4,?,-7
O=C(CCS(=O)(=O)c1ccc(Br)cc1)N1CCN(c2ccc(Cl)cc2)CC1,-1,0,20319*,-1
O=c1cccc2n1CC1CC2CN(Cc2c(F)cccc2Cl)C1 (stereo not drawn),-1,0,9473,-3
CCOC(=O)C1CCCN(C(=S)Nc2ccc(C)cc2C)C1 (stereo not drawn),-1,0,16244*,-2
CN(C)c1ccc(S(=O)(=O)NCC(=O)N2CCN(c3ccccc3)CC2)cc1[N+](=O)[O-],-4,4,3773,6
CCCCCCCCNC(=O)CCNC(=O)c1ccc(C(C)(C)C)cc1,-4,-2,16679*,-3
O=C(CSc1nnc(-c2cccnc2)n1Cc1ccccc1)N1CCOCC1,0,?,24649*,-4
CC(C)CC1(C2CCCC2)NC(=O)NC1=O (stereo not drawn),1,0,4150,1
CCN1CCCC1CNC(=O)c1cc2c(C)nc3ccccc3c2o1 (stereo not drawn),-6,7,17361*,9
Nc1ncc(Br)cc1Br,-1,1,1968,6
CC1=CC(C)(C)N2C(=O)C3(C(C#N)=C(N)Oc4cc(O)ccc43)c3c(C)c(C)cc1c32 (stereo not drawn),-2,-2,23874*,-2
Cc1ccc(CCNC(=O)c2ccc(CS(=O)(=O)Cc3ccccc3F)o2)cc1,-2,2,23305*,2
Cc1cccc(C)c1NC(=O)CS(=O)CC(=O)Nc1ccc(N2CCOCC2)cc1 (stereo not drawn),-5,-1,4312,-1
COc1ccc(S(=O)(=O)Nc2ccccc2OC)cc1C,-4,-1,6268,-7
COc1cccc(NC(=O)c2csc3c2CCCC3)c1,2,0,2482,-4
CCCCC1CCC(C(=O)NCc2ccc3c(c2)OCO3)CC1 (stereo not drawn),0,-2,23610*,-2
COc1ccc(C)cc1NC(=O)NC1CCCCCCC1,1,0,5115,4
O=c1c2c(nc3n1CCCCC3)-c1ccccc1CC21CCCCC1,-3,1,8504,5
CC1Cc2ccccc2N1C(=O)CN1C(=O)NC2(CCCCC2)C1=O (stereo not drawn),-9,-2,3960,-9
CCOC(=O)N1CCC(NC(=O)CS(=O)Cc2nc(-c3ccc(C)cc3)oc2C)CC1 (stereo not drawn),1,-1,5912,2
Cc1sc(NC(=O)C2CCCCC2C(=O)O)c(C(N)=O)c1C (stereo not drawn),-1,1,23098*,-1
SMILES,Anthrax LF inh2,BoNT-A LC inh2,Autofluor counter,BoNT-F LC inh
Cc1cccc(NC(=S)N/N=C/c2ccc([N+](=O)[O-])s2)c1,52*,88*,3008,20
CCCC(=O)Nc1cc(-c2cn3cccnc3n2)ccc1OC,0,5,18918*,7
CCc1cc(=O)oc2cc(OC(C)C(=O)N3CC[C@@]4(O)CCCC[C@H]4C3)ccc12 (stereo partly drawn),1,0,4834,3
COc1ccc2[nH]c(=O)c(CN(CCc3ccccc3)C(C)=O)cc2c1,0,2,22156*,3
NS(=O)(=O)c1cccc(NC(=O)Cn2cnc3ccccc3c2=O)c1,-4,3,20676*,2
CCOc1ccccc1NC(=O)NC(C)c1ccc2c(c1)OCO2 (stereo not drawn),0,-2,5918,10
CS(=O)(=O)Nc1cccc(C2=NN(C(=O)CCCC(=O)O)C(c3cccs3)C2)c1 (stereo not drawn),-13,-1,3930,-6
COC(=O)c1cccc(S(=O)(=O)N2CCCC2)c1,-2,0,2380,2
CN(C)C(CNC(=O)c1ccc(NS(=O)(=O)c2ccc(F)cc2)cc1)c1ccco1 (stereo not drawn),-27,-128,36456*,-186
O=C(c1ccc2c(=O)n3c(nc2c1)CCCCC3)N1CCN(c2ccccc2)CC1,-8,3,1683,8
CN(C)c1ccc(NC(=O)c2ccc3nsnc3c2)cc1,-4,?,22463*,-3
Cc1ccc(NC2=NC(c3ccc(O)cc3)n3c(nc(C)cc3=O)N2)cc1 (stereo not drawn),1,?,22829*,-4
COc1ccc(NS(=O)(=O)c2ccc(C(=O)N3CCC(C)CC3)cc2)cc1,1,0,3887,4
CCCCc1nnc(NC(=O)C(C)Sc2nc(N)cc(=O)[nH]2)s1 (stereo not drawn),4,5,21210*,6
COc1ccc(CNC(=O)c2cc3c(=O)n4ccccc4nc3n(Cc3cccnc3)c2=N)cc1,4,4,8731,2
CCCc1nc2oc3c(NCc4ccccn4)ncnc3c2c2c1COC(C)(C)C2,-3,-1,3739,-18
CCOCCCNS(=O)(=O)c1ccc2c(c1)oc(=O)n2CC(=O)OCC,-10,1,23318*,-1
C=CCN1C(=O)c2ccc(C(=O)N3CCN(S(=O)(=O)c4cccc(F)c4)CC3)cc2C1=O,-3,7,4043,13
CC(=O)Nc1cc(NC(C)=O)cc(C(=O)NCC2(N3CCOCC3)CCCCC2)c1,-4,1,?,2
Cc1nn(CC(=O)Nc2ccc3c(c2)nc(CCN2CCCCC2)n3C)c(=O)c2ccccc12,-1,-1,20530*,-1
O=C(O)CCC(=O)N1CCc2cc(S(=O)(=O)NC3CCCc4ccccc43)ccc21 (stereo not drawn),0,0,11993,6
O=C(CCS(=O)(=O)Cc1ccccc1)N1CCN(Cc2ccccc2)CC1,-3,-1,11278,-7
COC(=O)c1cc(=O)c2c(ccc3oc(=O)ccc32)[nH]1,2,1,5174,1
COc1ccc(C(=O)Nn2cnnc2)cc1OC,2,1,4395,-4
CN(c1ccccc1)S(=O)(=O)c1cccc(C(=O)NC2CCCC2)c1,1,0,3498,-1
SMILES,Anthrax LF inh2,BoNT-A LC inh2,Autofluor counter,BoNT-F LC inh
Cc1ccccc1NC(=O)C1CCCN1S(=O)(=O)c1ccccc1C(F)(F)F (stereo not drawn),5,1,3408,5
CCCCOC(=S)NC(=O)c1sc2ccccc2c1Cl,-2,-1,23574*,-1
Cc1ccsc1CN1CCN(c2ccccn2)CC1,-2,3,21639*,8
CCCCOc1ccc(/C(O)=C(\C#N)c2nc3ccccc3[nH]2)cc1,17,-1,3997,42*
COc1ccc(N(C)S(=O)(=O)c2cccc(C(=O)N3CCN(S(=O)(=O)c4ccc(C)cc4)CC3)c2)cc1,-5,0,5911,-6
CCC(=O)Nc1nnc(S(=O)(=O)N(CC)c2ccc(Cl)cc2)s1,3,-2,4343,0
O=C1c2ccc(-c3ccc(Cl)c(C(F)(F)F)c3)cc2S(=O)(=O)c2cccc(C(=O)N3CCN(c4ccc(Cl)cn4)CC3)c21,0,0,4260,-5
